Experimental data reported in the supplement of paper PMC4709259.
Where a name gives a salt, the structure may show the parent alone. ± gives the standard deviation.

Experiments:
[1] = test system: Jurkat; assay: mean cell size (FSC-A) relative to DMSO control (fraction of control); higher = larger cells; conditions: 48 h
How it was run: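 Jurkat cells at 600 cells/µl were incubated for 1 h and then treated for 48h with the Enzo Screen-Well FDA Approved Drug Library v2.0 at 25µM, with DMSO at 0.9% (v/v) final. Compounds that reduced counts below 20% of controls were retested in 10-fold dilutions down to 25nM. Cell count and mean cell size, taken as forward scatter area, were measured by flow cytometry relative to solvent-only controls. Each plate carried 6-12 controls, and values are means of 3 biological replicates.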

[2] = test system: Jurkat; assay: cell count relative to DMSO control (fraction of control); higher = more cells (less growth inhibition); conditions: 48 h

Cc1[nH]cnc1CN1CCc2c(c3ccccc3n2C)C1=O [Alosetron·HCl] (concentration: 25 µM)
mean cell size [1]: 0.954 ± 0.059 | cell count [2]: 0.592 ± 0.12

CCCC(=O)O[C@]1(C(=O)COC(C)=O)CC[C@H]2[C@@H]3C[C@H](F)C4=CC(=O)C=C[C@]4(C)[C@@]3(F)[C@@H](O)C[C@@]21C [Difluprednate] (concentration: 25 µM)
mean cell size [1]: 0.935 ± 0.037 | cell count [2]: 0.605 ± 0.14

CC(C)C(=O)Nc1ccc([N+](=O)[O-])c(C(F)(F)F)c1 [Flutamide] (concentration: 25 µM)
mean cell size [1]: 0.918 ± 0.033 | cell count [2]: 0.329 ± 0.14

CC(C)(C)NC(=O)[C@H]1CC[C@H]2[C@@H]3CC[C@H]4NC(=O)C=C[C@]4(C)[C@H]3CC[C@]12C [Finasteride] (concentration: 25 µM)
mean cell size [1]: 0.978 ± 0.046 | cell count [2]: 0.684 ± 0.12

CC(=O)Oc1ccccc1C(=O)O [Aspirin (Acetylsalicylic Acid)] (concentration: 25 µM)
mean cell size [1]: 0.9355 ± 0.0074 | cell count [2]: 0.97 ± 0.082

Cc1cn(-c2cc(NC(=O)c3ccc(C)c(Nc4nccc(-c5cccnc5)n4)c3)cc(C(F)(F)F)c2)cn1 [Nilotinib] (concentration: 25 µM)
mean cell size [1]: 0.979 ± 0.037 | cell count [2]: 0.762 ± 0.086

COc1ccc(OC)c(C(O)CNC(=O)CN)c1 (centres undefined) [Midodrine·HCl] (concentration: 25 µM)
mean cell size [1]: 0.942 ± 0.065 | cell count [2]: 0.55 ± 0.15

CCCNCC(O)COc1ccccc1C(=O)CCc1ccccc1 (centres undefined) [Propafenone·HCl] (concentration: 25 µM)
mean cell size [1]: 1.06 ± 0.02 | cell count [2]: 0.605 ± 0.13

NC(=O)c1cn(Cc2c(F)cccc2F)nn1 [Rufinamide] (concentration: 25 µM)
mean cell size [1]: 0.968 ± 0.042 | cell count [2]: 0.803 ± 0.055

CC(=O)Oc1ccc(C(c2ccc(OC(C)=O)cc2)c2ccccn2)cc1 [Bisacodyl] (concentration: 25 µM)
mean cell size [1]: 0.915 ± 0.013 | cell count [2]: 0.813 ± 0.09

C[C@@](Cc1ccc(O)c(O)c1)(NN)C(=O)O [Carbidopa] (concentration: 25 µM)
mean cell size [1]: 0.939 ± 0.027 | cell count [2]: 0.439 ± 0.09

CC(=O)[C@H]1CC[C@H]2[C@@H]3CCC4=CC(=O)CC[C@]4(C)[C@H]3CC[C@]12C [Progesterone] (concentration: 25 µM)
mean cell size [1]: 1 ± 0.045 | cell count [2]: 0.755 ± 0.052

Oc1ccc(C2CNCCc3c2cc(O)c(O)c3Cl)cc1 (centres undefined) [Fenoldopam Mesylate] (concentration: 25 µM)
mean cell size [1]: 0.886 ± 0.059 | cell count [2]: 0.272 ± 0.13

CN1CCC(=C2c3ccccc3C=Cc3ccccc32)CC1 [Cyproheptadine·HCl Sesquihydrate] (concentration: 25 µM)
mean cell size [1]: 0.935 ± 0.027 | cell count [2]: 0.762 ± 0.049

Cc1nc2n(c(=O)c1CCN1CCC(c3noc4cc(F)ccc34)CC1)CCCC2O (centres undefined) [Paliperidone] (concentration: 25 µM)
mean cell size [1]: 0.985 ± 0.043 | cell count [2]: 1.06 ± 0.063

CC(=O)NC[C@H]1CN(c2ccc(N3CCOCC3)c(F)c2)C(=O)O1 [Linezolid] (concentration: 25 µM)
mean cell size [1]: 0.942 ± 0.018 | cell count [2]: 0.718 ± 0.084

CN(Cc1ccc(C(C)(C)C)cc1)Cc1cccc2ccccc12 [Butenafine·HCl] (concentration: 25 µM)
mean cell size [1]: 0.97 ± 0.031 | cell count [2]: 0.793 ± 0.076

O=c1[nH]c(=O)n([C@H]2C[C@H](O)[C@@H](CO)O2)cc1F [Floxuridine] (concentration: 25 nM)
mean cell size [1]: 1.06 ± 0.063 | cell count [2]: 0.178 ± 0.096

O=NN(CCCl)C(=O)NCCCl [Carmustine] (concentration: 25 µM)
mean cell size [1]: 1.066 ± 0.0089 | cell count [2]: 0.767 ± 0.014

CCOC(=O)N1CCC(=C2c3ccc(Cl)cc3CCc3cccnc32)CC1 [Loratadine] (concentration: 25 µM)
mean cell size [1]: 0.938 ± 0.034 | cell count [2]: 0.367 ± 0.031

Clc1cccc(Cl)c1NC1=NCCN1 [Clonidine·HCl] (concentration: 25 µM)
mean cell size [1]: 0.931 ± 0.049 | cell count [2]: 0.224 ± 0.083

CC(=O)[C@@]1(O)CC[C@H]2[C@@H]3C[C@H](C)C4=CC(=O)C=C[C@]4(C)[C@@]3(F)[C@@H](O)C[C@@]21C [Fluorometholone] (concentration: 25 µM)
mean cell size [1]: 0.914 ± 0.06 | cell count [2]: 0.639 ± 0.12

CC[C@@H](CO)NCCN[C@@H](CC)CO [Ethambutol Dihydrochloride] (concentration: 25 µM)
mean cell size [1]: 1.02 ± 0.064 | cell count [2]: 0.721 ± 0.18

CC[C@]1(O)C[C@@H]2CN(CCc3c([nH]c4ccccc34)[C@@](C(=O)OC)(c3cc4c(cc3OC)N(C)[C@H]3[C@@](O)(C(=O)OC)[C@H](OC(C)=O)[C@]5(CC)C=CCN6CC[C@]43[C@@H]65)C2)C1 [Vinblastine Sulfate] (concentration: 25 nM)
mean cell size [1]: 0.971 ± 0.031 | cell count [2]: 0.0701 ± 0.058

COc1ccccc1OCCNCC(O)COc1cccc2[nH]c3ccccc3c12 (centres undefined) [Carvedilol] (concentration: 25 µM)
mean cell size [1]: 1.01 ± 0.014 | cell count [2]: 0.39 ± 0.034

COCCOC(=O)C1=C(C)NC(C)=C(C(=O)OC(C)C)C1c1cccc([N+](=O)[O-])c1 (centres undefined) [Nimodipine] (concentration: 25 µM)
mean cell size [1]: 0.938 ± 0.027 | cell count [2]: 0.628 ± 0.17

CN(C)CCOC(c1ccccc1)c1ccccc1.Cn1c(=O)c2[nH]c(Cl)nc2n(C)c1=O [Dimenhydrinate] (concentration: 25 µM)
mean cell size [1]: 1.05 ± 0.051 | cell count [2]: 0.558 ± 0.15
